# Several values for one entry are separate records, joined by “and”; a condition that tells them apart may be missing. Identical values can stand only once. Results filed as inconclusive are left out. A number with no mark means an inactive call. Activity calls are given as the source filed them. The call rests on the fitted dose curve; in most records, active means well fitted cell-killing curve with a large enough effect; inconclusive means small, poorly fitted or top-dose-only effect; inactive means flat fitted curve, though single readings scatter.
# Assay: Cellular viability qHTS for adrenocortical cancer (ACC) cell line SW-13 (AID 1963989); further: nearly all actives have a fitted effect of over 65% in size;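 on activity (max response): cells grown in serum-free medium with ITS supplement; on the % scale 0 is the no-effect control and ±100 the full control effect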
# Conditions: SW-13 ACC cells viability, CellTiter-Glo, 48 h; activity (max response): active compounds read low
# How it was run: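 Here, serum-free SW-13 cultures were dosed up to 46 uM. Following 48 h, ATP-dependent luminescence (CellTiter-Glo) reported viable cells, and logistic modeling produced IC50 values.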
# Potency means the concentration at half of the fitted maximal effect.
Structure (SMILES),activity (max response),Potency
CC1(C)CC/C(=C/c2ccc(Cl)cc2)C1(O)Cn1cncn1 (configuration not stated),3.72%,–
CC(CC(C#N)(c1ccccc1)c1ccccc1)N(C)C (configuration not stated),-32%,–
C/C(O)=C(\C#N)C(=O)Nc1cc(Br)ccc1Br,-6.51%,–
O=C1CN2CCOC2(c2ccccc2Cl)c2cc(Cl)ccc2N1 (configuration not stated),-4.14%,–
CCN(CC)Cc1nccn1-c1ccc([N+](=O)[O-])cc1C(=O)c1ccccc1Cl,-3.26%,–
CCOC(=O)c1cncn1C(C)c1ccccc1 (configuration not stated),4.76%,–
O=C(CBr)N1CC([N+](=O)[O-])([N+](=O)[O-])C1,7.48%,–
Cc1sc2c(c1C)C(c1ccc(Cl)cc1)=NC(CC(N)=O)c1nnc(C)n1-2 (configuration not stated),-21.6%,–
O=C(Nc1ccccc1-c1ccc(Cl)cc1)c1cccnc1Cl,-12.7%,–
CC(Cc1ccccc1)NCCCCl (configuration not stated),-2.78%,–
Oc1ccc([C@H]2CNCc3c2ccc(O)c3O)cc1O,-10.4%,–
CCOC(=O)C1(c2ccccc2)CCN(CCc2ccc(N)cc2)CC1,-18.4%,–
COC(=O)[C@@]12OC[C@]34[C@H]([C@@H](O)[C@@H]1O)[C@@]1(C)CC(=O)C(O)=C(C)[C@@H]1C[C@H]3OC(=O)[C@H](OC(=O)/C=C(\C)C(C)C)[C@@H]24,–,6.31 µM (active)
CCC(=O)O[C@H]1CC[C@H]2[C@@H]3CCC4=CC(=O)CC[C@]4(C)[C@H]3CC[C@]12C,-15%,–
Clc1ccc(C(c2ccc(Cl)cc2)C(Cl)(Cl)Cl)cc1,4.08%,–
CC(C(O)c1ccccc1)N(C)C/C=C/c1ccccc1 (configuration not stated),-14.5%,–
C[CH2][Hg][S]c1ccccc1C(=O)O,–,2.59 µM (active)
S=C(SSC(=S)N1CCCCC1)N1CCCCC1,-0.757%,–
ClCCCN1CCN(c2cccc(Cl)c2)CC1,-6.01%,–
CC(CCc1ccccc1)NC(C)C(O)c1ccc(O)cc1 (configuration not stated),-14.3%,–

Structure (SMILES),activity (max response),Potency
CN1CCc2cc(Cl)c(O)cc2[C@H]2c3ccccc3CC[C@@H]21,-19.8%,–
CCCN1CCC[C@@H]2Cc3nc(N)ncc3C[C@H]21,3.03%,–
C[C@]12CC[C@H]3[C@@H](CCC4=CC(=O)CC[C@@H]43)[C@@H]1CC[C@@H]2OC(=O)CCc1ccccc1,-0.27%,–
C[C@]12CC[C@H](O)CC1=CC[C@@H]1[C@@H]2CC[C@]2(C)C(=O)CC[C@@H]12,3.86% and -7.41%,–
COC(=O)[C@]12CCC(C)(C)C[C@H]1[C@H]1C(=O)C=C3[C@@]4(C)C=C(C#N)C(=O)C(C)(C)[C@@H]4CC[C@@]3(C)[C@]1(C)CC2,–,6.31 µM (active)
CC(Cc1ccccc1)NCCn1cnc2c1c(=O)n(C)c(=O)n2C (configuration not stated),-22.4%,–
CC(=O)[C@H]1CC[C@H]2[C@@H]3CC[C@H]4C[C@H](O)CC[C@]4(C)[C@H]3C(=O)C[C@]12C,0.908%,–
CC(=O)N1N=C(c2ccc(N)cc2)c2cc3c(cc2C[C@H]1C)OCO3,-25.9%,–
CC(C)(C)C(O)C(Oc1ccc(Cl)cc1)n1cncn1 (configuration not stated),-16.3%,–
Cc1ncc2n1-c1ccc(Cl)cc1C(c1ccccc1F)=NC2,-18.8%,–
CC(C)(C)OC(=O)c1ncn2c1[C@@H]1CCCN1C(=O)c1c(Br)cccc1-2,2.94%,–
CC(Cc1ccc2c(c1)OCO2)NO (configuration not stated),-5.75%,–
CCCN(CCC)C(=O)Cc1c(-c2ccc(Cl)cc2)nc2ccc(Cl)cn12,-9.21%,–
CCCOC(=O)Cc1ccc(OCC(=O)N(CC)CC)c(OC)c1,10.7%,–
OC(c1ccccc1)(c1ccccc1)C1CCNCC1,1.1%,–
O=C(CBr)Nc1ccc(Cl)cc1C(=O)c1ccccc1F,-3.92%,–
CCOCCOC(C)=O,7.41%,–
O=S(=O)(O)C(F)(F)C(F)(F)C(F)(F)C(F)(F)F,12.3%,–
CCOP(=O)(NC(C)C)Oc1ccc(SC)c(C)c1 (configuration not stated),-12.8%,–

# Assay: Cellular viability qHTS for adrenocortical cancer (ACC) cell line NCI-H295R (AID 1963990); further: nearly all actives have a fitted effect of over 60% in size;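 on activity change, negative = viability loss: 0% = DMSO only wells and -100% = full killing with cytotoxic reference compound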
# Conditions: CellTiter-Glo ATP luminescence, 48 h; series mostly up to 46.1 µM; activity change, negative = viability loss: at the top concentration
# How it was run: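 Viability of NCI-H295R after 48 h of treatment (final up to 46 uM) measured through cellular ATP luminescence.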
Structure (SMILES),"activity change, negative = viability loss",Potency
CCOC(=O)c1cncn1C(C)c1ccccc1 (configuration not stated),-18.2%,–
O=C(CBr)N1CC([N+](=O)[O-])([N+](=O)[O-])C1,-12.2% [at 92.7 µM],–
CC(Cc1ccccc1)NCCCCl (configuration not stated),18.2%,–
CCOC(=O)C1(c2ccccc2)CCN(CCc2ccc(N)cc2)CC1,0.524%,–
C[CH2][Hg][S]c1ccccc1C(=O)O,–,1.64 µM (active)
CC(CCc1ccccc1)NC(C)C(O)c1ccc(O)cc1 (configuration not stated),-5.57%,–
C[C@]12CC[C@H](O)CC1=CC[C@@H]1[C@@H]2CC[C@]2(C)C(=O)CC[C@@H]12,–,inactive
COC(=O)[C@]12CCC(C)(C)C[C@H]1[C@H]1C(=O)C=C3[C@@]4(C)C=C(C#N)C(=O)C(C)(C)[C@@H]4CC[C@@]3(C)[C@]1(C)CC2,–,3.98 µM (active)
CC(=O)N1N=C(c2ccc(N)cc2)c2cc3c(cc2C[C@H]1C)OCO3,-9.52%,–
Cc1ncc2n1-c1ccc(Cl)cc1C(c1ccccc1F)=NC2,-19.4%,–
CC(C)(C)OC(=O)c1ncn2c1[C@@H]1CCCN1C(=O)c1c(Br)cccc1-2,1.12%,–
CCCN(CCC)C(=O)Cc1c(-c2ccc(Cl)cc2)nc2ccc(Cl)cn12,0.0125%,–
OC(c1ccccc1)(c1ccccc1)C1CCNCC1,-0.339%,–

# — PubChem BioAssay (NCATS)
